The list is not random: actives were taken first. Their share in the collection is about 2.4%.
C diff HTS: inhibitors of Clostridium difficile growth; Clostridium difficile clinical isolate growth, OD600, 24 h; active compounds read low; AID 1259249; 86,000 compounds, 0.25% hits; growth activity, negative = inhibition, % at 16 µg/mL (by protocol);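 active = mean growth activity at or below -80% and every replicate also at or below -80%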;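 also: 0% = DMSO wells and -100% = levofloxacin 16 µg/mL wells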
Pf Dd2 inh: blocks growth of Plasmodium falciparum Dd2 parasites; P. falciparum Dd2 growth, SYBR Green, 72 h; active compounds read low; activity change, % at 10 µM; 94,000 compounds, 2.3% hits; AID 1159554; in the data active = activity change below about -80%
Numbers without * were called inactive; nt = no result given; ! = not active in a repeat.

SMILES	C diff HTS	Pf Dd2 inh
COc1ccc2c3c(n(C)c2c1)[C@@H](CO)N(S(C)(=O)=O)CC31CCN(C(=O)CN(C)C)CC1	-2	-89*
COc1ccc2c3c(n(C)c2c1)[C@@H](CO)NCC31CN(Cc2ccccc2Cl)C1	8	-23
COc1cccc(NC(=O)N2[C@@H](CO)[C@@H](c3ccccc3)[C@@H]2CNC(C)C)c1	13	-89*
C[C@@H]1CN([C@@H](C)CO)C(=O)c2cc(C#Cc3cccc(F)c3)cnc2O[C@H]1CN(C)C(=O)C1CCCCC1	-1	-52
COc1ccc(NC(=O)Nc2ccc3c(c2)C(=O)N([C@H](C)CO)C[C@H](C)[C@@H](CN(C)C(=O)Nc2ccc(C(F)(F)F)cc2)OCCCC[C@H](C)O3)cc1	-2	-90*
C[C@@H]1CN([C@H](C)CO)C(=O)c2cc(NC(=O)CCC(F)(F)F)ccc2O[C@@H](C)CCCCO[C@H]1CN(C)C(=O)Nc1cccc2ccccc12	-1	-69
CC(C)CC#Cc1ccc2c(c1)O[C@H](CN(C)C(=O)c1ccccc1F)[C@@H](C)CN([C@H](C)CO)S2(=O)=O	12	-82*
C[C@@H]1CCCCO[C@H](CN(C)S(=O)(=O)c2ccccc2)[C@@H](C)CN([C@@H](C)CO)C(=O)c2cc(NC(=O)Cc3ccccc3)ccc2O1	nt	-67
C[C@@H]1CN([C@H](C)CO)C(=O)c2c(c3ccccc3n2C)-c2ccccc2CO[C@@H]1CN(C)S(=O)(=O)c1ccsc1	-3	-5
Cc1noc(C)c1S(=O)(=O)Nc1ccc2c(c1)C(=O)N([C@@H](C)CO)C[C@H](C)[C@H](CN(C)C(=O)NC1CCCCC1)OCCCC[C@H](C)O2	1	-44
CC(=O)N(C)C[C@@H]1Oc2cc(-c3ccccc3C)ccc2S(=O)(=O)N([C@H](C)CO)C[C@@H]1C	1	-16
O=C(C[C@H]1CC[C@@H]2[C@H](COC[C@H](O)CN2C(=O)Nc2ccc(C(F)(F)F)cc2)O1)NCC1CC1	-23	-17
Cc1ccc(S(=O)(=O)Nc2cccc3c2O[C@@H](CN(C)Cc2ccc(C(=O)Nc4ccccc4N)cc2)[C@@H](C)CN([C@@H](C)CO)C3=O)cc1	8	-70
Cc1ccc(-c2ccc3c(c2)O[C@H](CN(C)C)[C@H](C)CN([C@@H](C)CO)S3(=O)=O)cc1	0	8
C[C@@H]1CN([C@@H](C)CO)C(=O)c2cc(NC(=O)Cc3ccccc3)ccc2O[C@@H](C)CCCCO[C@@H]1CN(C)S(=O)(=O)c1ccc(Cl)cc1	-1	-85*
C[C@@H]1CN([C@H](C)CO)S(=O)(=O)c2ccc(C#CC3CCCC3)cc2O[C@H]1CN(C)C(=O)Cc1ccncc1	-3	-69
COC(=O)C[C@H]1CC[C@@H]2[C@H](COc3ccc(NC(=O)c4ccccc4F)cc3C(=O)N2C)O1	-7	nt
CN1C(=O)c2cc(NC(=O)c3ccccc3)ccc2OC[C@H]2O[C@@H](CC(=O)O)CC[C@H]21	-2	-1
C[C@@H]1CN([C@@H](C)CO)C(=O)c2cccc(N(C)C)c2O[C@@H]1CN(C)Cc1ccc(C(=O)Nc2ccccc2N)cc1	2	-82*
CC(C)CC#Cc1ccc2c(c1)O[C@@H](CN(C)Cc1ccc3c(c1)OCO3)[C@H](C)CN([C@@H](C)CO)S2(=O)=O	14	-81*
COc1ccc(CN2C[C@@H](C)[C@H](OC)CN(C)C(=O)c3cc(NC(=O)c4nc5ccccc5s4)ccc3OC[C@H]2C)cc1	nt	-86*
CO[C@@H]1CN(C)C(=O)c2ccc(NC(=O)c3cc(C)on3)cc2OC[C@@H](C)N(S(=O)(=O)c2cccc(C)c2)C[C@H]1C	nt	-86*
COc1ccc(S(=O)(=O)Nc2ccc3c(c2)CC(=O)N([C@@H](C)CO)C[C@H](C)[C@H](CN(C)S(=O)(=O)c2ccc(OC)cc2)O3)cc1	5	-86*
COc1ccc(CN2C[C@@H](C)[C@H](OC)CN(C)C(=O)c3cc(NC(=O)c4nc5ccccc5s4)ccc3OC[C@@H]2C)cc1	nt	-71
C[C@H]1CN([C@@H](C)CO)C(=O)c2cc(C#CC3CCCCC3)cnc2O[C@@H]1CN(C)S(C)(=O)=O	-13	-12
SMILES	C diff HTS	Pf Dd2 inh
COc1ccc(-c2ccccc2[C@@H]2[C@@H](CO)N(C(=O)NC3CCCC3)[C@H]2C#N)cc1	2	-20
C[C@@H]1CCCCO[C@@H](CN(C)C(=O)CCC(F)(F)F)[C@@H](C)CN([C@@H](C)CO)C(=O)c2cc(NC(=O)Nc3ccc4c(c3)OCO4)ccc2O1	4	-11
C[C@@H]1CN([C@H](C)CO)C(=O)CCCn2cc(nn2)CO[C@@H]1CN(C)C(=O)Nc1ccc(N2CCN(C)CC2)cc1	3	-5
Cc1ccc(S(=O)(=O)N(C)C[C@@H]2OCCCC[C@@H](C)Oc3ccc(NC(=O)NC4CCCCC4)cc3C(=O)N([C@H](C)CO)C[C@H]2C)cc1	18	-81*
COc1ccccc1C#Cc1ccc([C@H]2[C@@H](C#N)N(C(=O)C3CCCC3)[C@H]2CO)cc1	48	-97*
COc1ccc2c3c([nH]c2c1)[C@H](CO)N(C(=O)Nc1ccc(F)cc1)CC31CN(Cc2ccc(F)cc2)C1	1	-82*
COc1ccc(NC(=O)N(C)C[C@H]2Oc3cc(-c4ccc(C)cc4)ccc3S(=O)(=O)N([C@@H](C)CO)C[C@H]2C)cc1	0	-75
C[C@H](CO)N1C[C@H](C)[C@@H](CN(C)C)Oc2cc(C#CC3CCCCC3)ccc2S1(=O)=O	16	-54
CCNC(=O)C[C@@H]1CC[C@@H]2[C@H](COC[C@H](O)CN2C(=O)Nc2ccc(Cl)c(Cl)c2)O1	nt	-4
COc1ccccc1NC(=O)N1CCCCN2[C@H](CO)[C@H](c3ccc(-c4ccc(C)cc4)cc3)[C@@H]2C1	-5	-11
Cc1ccc(S(=O)(=O)N(C)C[C@H]2OCCCC[C@H](C)Oc3ccc(NC(=O)NC4CCCCC4)cc3C(=O)N([C@H](C)CO)C[C@@H]2C)cc1	-4	-67
COc1ccc(-c2cnc3c(c2)C(=O)N([C@@H](C)CO)C[C@@H](C)[C@@H](CN(C)C(=O)NC2CCCC2)O3)cc1	3	-22
C[C@@H]1CN([C@H](C)CO)S(=O)(=O)c2ccc(C#CC3CCCCC3)cc2O[C@@H]1CN(C)C	17	-81*
C[C@@H]1CCCCO[C@@H](CN(C)C(=O)Nc2ccc(F)cc2)[C@@H](C)CN([C@H](C)CO)C(=O)c2cc(NC(=O)C3CCCCC3)ccc2O1	-2	-48
COCC(=O)Nc1ccc2c(c1)C(=O)N(C)C[C@H](OC)[C@H](C)CN(Cc1cccc(F)c1)[C@H](C)CO2	nt	-72
C[C@H](CO)N1C[C@H](C)[C@H](CN(C)C(=O)C2CCCCC2)OCCCC[C@H](C)Oc2ccc(NC(=O)Nc3ccccc3)cc2C1=O	-8	-1
O=C(C[C@H]1CC[C@@H]2[C@H](COC[C@H](O)CN2C(=O)Nc2cc(Cl)cc(Cl)c2)O1)N1CCOCC1	-92*!	nt
CCC(=O)N1[C@H](CO)[C@H](c2ccc(C3=CCCCC3)cc2)[C@H]1CNC1CCCC1	35	-90*
